The full list was thinned out, with hits kept by preference.
Dicer inh = inhibitors of human Dicer processing of pre-microRNA; Q9UPY3; cat-ELCCA pre-miR-21 Dicer processing, chemiluminescence; stronger effect = higher value; z-score at 25 µM; 47,000 compounds, 6% hits; in the data active means z-score above about 3, passing the limit was not always enough;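 further: plate controls were vehicle for no effect and no enzyme for full effect; higher signal means more uncleaved substrate so more Dicer inhibition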
* = called active by the depositor.

SMILES | Dicer inh
COc1ccc(C2CC(c3ccco3)n3nc(N)nc3N2)cc1 (configuration not stated) | 0.71
COc1ccc(/C=C2/N=C(C)OC2=O)cc1 | -0.48
O=[N+]([O-])c1ccc2c3c(ccc(Br)c13)CC2 | 3.3*
CCOC(=O)CC1=Nc2ccccc2NC(=O)C1 | 0.09
CCCN1C(=O)C2(/C(=C(/O)c3ccc(OC)cc3)C(=O)C(=O)N2CCCOC)c2ccccc21 (configuration not stated) | 3.1*
C=CCOc1cccc(C2c3c(oc4ccccc4c3=O)C(=O)N2c2ccccn2)c1 (configuration not stated) | 2.2
S=c1[nH]c(=S)c2cnc(N3CCOCC3)nc2[nH]1 | 3.4*
N#CCC(=O)NNC(=S)Nc1ccccc1 | -1.2
Cc1nnc2n1NC(c1ccc(Cl)cc1)C(C(=O)NCC(C)C)S2 (configuration not stated) | -1.2
CC1(C)Cc2c(sc3ncn4nc(-c5ccncc5)nc4c23)C(C)(C)N1 | 0.58
C=CCN1C(=O)C2(/C(=C(/O)c3ccc(C)c(F)c3)C(=O)C(=O)N2CCCN(C)C)c2ccccc21 (configuration not stated) | 0.17
Cc1ccnc(NC(c2cccc(F)c2)c2ccc3cccnc3c2O)c1 (configuration not stated) | 11*
CCOC(=O)NC1=C(C#N)C=Nc2ccccc2N1 | 23*
Cc1ccc(OCCSc2nc3ccccc3o2)cc1 | -1.5
COc1ccc(/C(N)=N/OC(=O)Nc2ccccc2)cc1OC1CCCC1 | -0.13
CCCCOC(=O)C1=C(C)NC2=C(C(=O)CC(C)(C)C2)C1c1cc2c(cc1Cl)OCO2 (configuration not stated) | 0.07
CCCN1C(=O)C2(/C(=C(/O)c3ccccc3)C(=O)C(=O)N2CCCN(C)C)c2ccccc21 (configuration not stated) | 4.4*
O=C1c2ccccc2C(=O)N1CNC(Cc1ccccc1)c1ccccc1 (configuration not stated) | 12
Cn1c(=O)c2c(O)c(C=Nc3c(Cl)cccc3Cl)c(=O)n(C)c2n(C)c1=O | -2.8
Cc1onc(-c2c(Cl)cccc2Cl)c1C(=O)N=S1CCC2(C1)OCCO2 (configuration not stated) | -0.81
Clc1ccc(-c2nnc3sc(-c4cccs4)nn23)cc1 | 0.22
CCOC(=O)c1cc(S(=O)(=O)C(C)C)c(SC)s1 | 3.8*
COC(=O)C1=C(C)NC2=C(C(=O)CC(C)(C)C2)C1c1cccc(Oc2ccccc2)c1 (configuration not stated) | 0.19
CN1CCN(S(=O)(=O)c2ccc3ccccc3c2)CC1 | -0.65
CCOC(=O)c1ccc2[nH]c(-c3ccccc3)cc(=O)c2c1 | 0.93
SMILES | Dicer inh
COc1ccc(C(C)C)cc1S(=O)(=O)Nc1ccc(Cl)cn1 | 0.52
CCOC(=O)c1c(C)oc2c(Br)cc(NS(=O)(=O)c3ccc(Cl)c(C)c3)cc12 | 0.56
CSC(=NC(=O)c1c(Cl)cccc1Cl)N1CCSCC1 | -0.23
O=C(Oc1ccc(Cl)c2cccnc12)N1CCCC1 | -0.68
CC1=C(C(=O)OCCOC(C)C)C(c2ccc(F)cc2)C2=C(CC(c3cccs3)CC2=O)N1 (configuration not stated) | 2.4
COc1cc(C2N=C(N)Nc3nc4ccccc4n32)ccc1O (configuration not stated) | 5.9*
S=C1C=C(N2CCCCC2)CC(c2ccccc2Cl)S1 (configuration not stated) | 0.71
COc1ccc(NS(=O)(=O)c2ccc3c(c2)[C@H]2C=CC[C@H]2[C@@H](c2cccc(OC)c2OC)N3)cc1 | 5.9
CCOc1ccccc1NC(=O)Nc1ccc(OC)nc1 | 3.8*
Cc1cc(C)nc(SCC(=O)Nc2ncccn2)n1 | 1.1
O=C1CC(N2CCN(c3ccccc3O)CC2)C(=O)N1c1ccccc1F (configuration not stated) | 2.3
CC1(O)CC(c2ccccc2)SC(c2ccccc2)C1 (configuration not stated) | 0.18
CC(C)(O)C#Cc1ccc(/C=N/O)cc1 | 0.25
CC1CN(C(=O)CSc2nc(-c3ccco3)cc(C(F)(F)F)n2)CC(C)O1 (configuration not stated) | 0.95
O=C(CSc1nc2ccccc2nc1N1CCCC1)NCc1ccco1 | 1.7
O=C(Nc1ccccn1)c1cccc(C(=O)Nc2ccccn2)n1 | 3.5*
Cc1c(Cl)cccc1NC(=S)N1CCCCC1CCN1CCCCC1 (configuration not stated) | 1.2
CCn1c(C)[n+](CC(O)COc2ccc(F)cc2)c2ccccc21 (configuration not stated) | 0.85
O=C(O)CC(C(=O)O)c1c[nH]c2ccccc12 (configuration not stated) | 0.21
O=C(c1ccc([N+](=O)[O-])o1)N1CCN(c2cccc(Cl)c2)CC1 | 0.98
C=CCOC(=O)C1=C(C)NC2=C(C(=O)CC(C)(C)C2)C1c1ccc(OCCC)c(OC)c1 (configuration not stated) | -0.51
Cn1c(NCc2ccco2)nc2c1c(=O)n(Cc1ccccc1)c(=O)n2C | 0.09
CCOC(=O)c1[nH]c(C)c(CC)c1C | 4.3*
COc1ccc(C2CC(=O)C3=C(C2)Nc2ccccc2N(C(=O)C2CC2)C3c2cccnc2)cc1OC (configuration not stated) | -0.58
COc1ccc(-c2cc(C(=O)O)c3ccccc3n2)c(OC)c1 | 4.5*
SMILES | Dicer inh
N#Cc1c(-c2ccccc2)cc(Nc2ccc(Cl)cc2)n2c1nc1ccccc12 | 1.4
Nc1nc2c(nc(N3CCN(c4ccccc4)CC3)n2[C@H]2O[C@@H](CO)[C@H](O)[C@@H]2O)c(=O)[nH]1 | -0.68
CC(C)(O)C#Cc1ccc(/C=N/Nc2cccc(C(F)(F)F)n2)cc1 | 1.4
O=C1c2cc([N+](=O)[O-])ccc2-c2ccc([N+](=O)[O-])cc21 | 7.7*
CCCOc1ccc(N2C(=O)CC(SCC(N)C(=O)OCC)C2=O)cc1 (configuration not stated) | -0.88
COC(=O)Cc1c(-c2ccccc2)c2cc(Br)ccc2[nH]c1=O | 3.9*
CCN1C(=O)C2(/C(=C(/O)c3ccc(OC)c(C)c3)C(=O)C(=O)N2CCCN(C)C)c2ccccc21 (configuration not stated) | -0.67
O=C(CN1C(=O)CSC1=O)Nc1ccc(Cl)cc1 | -1.8
O=C(O)c1ccc(N2C(=O)CCC2=O)cc1 | 4.8*
COc1ccc(C2/C(=C(\O)c3ccccc3)C(=O)C(=O)N2CCN(C)C)cc1OC (configuration not stated) | -1.1
COc1cc2ncnc(SCC(=O)NNC(=O)C(C)C)c2cc1OC | -1.5
S=C(NN=C1CCCC1)NC1CC2CCC1C2 (configuration not stated) | -0.5
CS(=O)(=NC(=O)Nc1ccc(Cl)cc1)c1ccccc1 (configuration not stated) | -1.3
O=C(OCc1ccccc1)c1cnc(Nc2ccc(F)cc2)nc1C(F)(F)F | -0.68
CC1=C(C)CC(C(=O)Nc2cccc(-c3nn(C)cc3Br)c2)C(C(=O)O)C1 (configuration not stated) | 0.5
Cc1cc(NC(=O)C(C)C)cc(-c2nc3cc(Cl)ccc3o2)c1O | -1.3
Cn1nccc1NC(=O)Nc1cc(Cl)cc(Cl)c1 | -0.4
O=C(c1cnn2c1NC(c1ccc(Br)cc1)CC2C(F)(F)F)N1CCOCC1 (configuration not stated) | 4.2*
Cc1ccc(C(=O)Oc2ccc3oc(=O)sc3c2)cc1 | 5.1*
CC(O)CNC(=O)C(=O)NCC1CCCO1 (configuration not stated) | 1.2
Cc1nc(-n2cccc2)sc1C(=O)NN | -0.02
Cc1cc(C(=O)O)c(C)n1-c1cc(C(F)(F)F)cc(C(F)(F)F)c1 | 0.05
CCOc1cc(C2C(C(=O)OCCOC)=C(C)NC3=C2C(=O)CC(c2cccs2)C3)ccc1O (configuration not stated) | 3.3*
Cc1onc(-c2ccccc2)c1C(=O)NCCNC(=O)c1c(-c2ccccc2)noc1C | 1.2
CC(=O)OCc1cc(/C=N/N(C(C)=O)c2ccccc2)nn1-c1ccccc1 | 3.5*
SMILES | Dicer inh
Cc1nc2ccccn2c1C(=O)NNS(=O)(=O)c1sc2ccc(Cl)cc2c1C | -0.07
CN1CCN(c2ncnc3sc4c(c23)CCCC4)CC1 | 3.1*
COc1ccc(/C(O)=C2\C(=O)C(=O)N(CCN3CCNCC3)C2c2ccc(F)cc2)cc1 (configuration not stated) | -4.4
CCCC(=O)N(c1ccc2oc(=O)sc2c1)S(=O)(=O)c1ccc(C(=O)O)cc1 | -0.07
CCOC(=O)/C(C#N)=C/Nc1nc2ccc(C)cc2s1 | 2.2
O=S(=O)(Cc1ccc(Cl)c(Cl)c1)Cc1ccc(Cl)c(Cl)c1 | 1.4
Cc1nnc(SCc2cc(Br)cc(Br)c2)[nH]c1=O | 0.5
COC(=O)C1=C(C(=O)c2ccc(C)cc2)C(c2ccccc2F)n2nnnc2N1 (configuration not stated) | 0.83
Cc1cc(C)n2c(SC3CCCCC3NS(=O)(=O)c3ccccc3)nnc2n1 (configuration not stated) | 0
O=C(O)CN1C(=O)C(=O)/C(=C(\O)c2ccc(Br)cc2)C1c1ccccc1 (configuration not stated) | -1.6
